Assay in all cases: DAPPL (digital affinity profiling via proximity ligation, sequencing); 10 mM Tris-HCl pH 7.5, 50 mM NaCl, 1 mM DTT, 4% glycerol, room temperature, 30 min; GST-TFs on glutathione beads, 16-mer random dsDNA library, 0.1% formaldehyde crosslink after washing; high values mean tight binding
Holding throughout (conditions): protein: recombinant; tags: N-terminal GST; dsDNA, one strand shown

The target of one test is T1, ELK1 (Homo sapiens, UniProt P19419 1-428).
T1 sequence: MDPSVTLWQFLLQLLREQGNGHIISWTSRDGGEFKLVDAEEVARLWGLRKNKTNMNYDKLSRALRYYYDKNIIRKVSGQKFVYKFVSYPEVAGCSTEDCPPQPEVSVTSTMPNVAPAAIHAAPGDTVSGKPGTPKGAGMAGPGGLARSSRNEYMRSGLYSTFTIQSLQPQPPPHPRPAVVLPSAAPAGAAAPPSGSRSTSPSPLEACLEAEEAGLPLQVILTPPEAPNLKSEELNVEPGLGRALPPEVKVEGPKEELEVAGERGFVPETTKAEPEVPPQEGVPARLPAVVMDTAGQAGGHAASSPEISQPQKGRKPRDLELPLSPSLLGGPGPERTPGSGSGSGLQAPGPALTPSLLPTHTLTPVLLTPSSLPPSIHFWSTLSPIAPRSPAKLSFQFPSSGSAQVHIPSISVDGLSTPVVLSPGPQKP
The procedure, abridged: (§1)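 Binding signal is each hexamer's read frequency for a factor divided by its frequency in the tag-only sample. The factors were GST-fused human transcription factors from yeast, captured on glutathione beads, DNA-barcoded and pooled with that sample. Pools were incubated with 200 nmole of a random double-stranded 16-mer DNA library in Tris/NaCl/DTT/glycerol buffer at room temperature for 30 min, then washed, crosslinked with 0.1% formaldehyde, proximity-ligated with BsaI/T4 ligase (1 h, 37 °C), PCR-amplified and sequenced on an Illumina NextSeq500.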

For the next test, the target named is T2, GABPA (Homo sapiens, UniProt Q06546 1-454).
T2 sequence: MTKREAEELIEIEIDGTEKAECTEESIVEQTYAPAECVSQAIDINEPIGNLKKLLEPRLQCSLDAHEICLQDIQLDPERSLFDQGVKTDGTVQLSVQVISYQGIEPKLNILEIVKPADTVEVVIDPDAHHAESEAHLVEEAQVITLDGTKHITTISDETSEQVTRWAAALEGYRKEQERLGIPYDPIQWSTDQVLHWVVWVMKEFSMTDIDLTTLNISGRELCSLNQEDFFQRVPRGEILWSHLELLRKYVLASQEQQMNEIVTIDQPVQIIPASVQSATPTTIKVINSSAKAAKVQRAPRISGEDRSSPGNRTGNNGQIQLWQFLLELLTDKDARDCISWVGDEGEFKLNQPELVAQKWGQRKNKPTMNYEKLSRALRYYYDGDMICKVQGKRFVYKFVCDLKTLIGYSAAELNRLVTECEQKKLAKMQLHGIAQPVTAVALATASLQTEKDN
The procedure, abridged:
as §1

Another test addresses T3, ERG (Homo sapiens, UniProt P11308 1-479).
T3 sequence: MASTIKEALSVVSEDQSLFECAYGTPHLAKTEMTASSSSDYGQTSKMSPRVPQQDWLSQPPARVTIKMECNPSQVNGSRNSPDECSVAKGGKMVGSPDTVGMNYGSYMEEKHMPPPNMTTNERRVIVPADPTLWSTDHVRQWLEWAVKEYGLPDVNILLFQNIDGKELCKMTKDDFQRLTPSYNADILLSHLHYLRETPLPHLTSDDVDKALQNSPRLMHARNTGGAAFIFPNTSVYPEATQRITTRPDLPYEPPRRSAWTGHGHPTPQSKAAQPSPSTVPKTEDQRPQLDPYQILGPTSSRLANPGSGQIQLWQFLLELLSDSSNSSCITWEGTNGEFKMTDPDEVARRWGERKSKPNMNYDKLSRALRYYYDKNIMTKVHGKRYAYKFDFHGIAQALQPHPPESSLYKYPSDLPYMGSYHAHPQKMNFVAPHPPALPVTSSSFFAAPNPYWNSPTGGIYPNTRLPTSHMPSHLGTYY
The method in brief: as §1

Another test has as its target ELF1 (Homo sapiens, UniProt P32519 1-619). The procedure, abridged:
as §1

Another test concerns the target T4, EHF (Homo sapiens, UniProt Q9NZC4 1-300).
T4 sequence: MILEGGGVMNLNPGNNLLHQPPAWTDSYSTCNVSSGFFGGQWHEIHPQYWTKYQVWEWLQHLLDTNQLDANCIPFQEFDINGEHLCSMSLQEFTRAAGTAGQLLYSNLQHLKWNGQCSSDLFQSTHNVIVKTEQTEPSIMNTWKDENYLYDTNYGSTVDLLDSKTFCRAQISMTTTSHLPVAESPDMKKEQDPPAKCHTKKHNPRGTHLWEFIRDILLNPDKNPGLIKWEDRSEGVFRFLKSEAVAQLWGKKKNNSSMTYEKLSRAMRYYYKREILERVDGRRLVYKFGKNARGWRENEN
The procedure, abridged: as §1

The target of the next test is SPI1 (Homo sapiens, UniProt P17947 1-270). The method in brief: as §1
For another test, the target named is SPIB (Homo sapiens, UniProt Q01892 1-262). The procedure, abridged: as §1
The target in the next test is T5, FEV (Homo sapiens, UniProt Q99581 1-238).
T5 sequence: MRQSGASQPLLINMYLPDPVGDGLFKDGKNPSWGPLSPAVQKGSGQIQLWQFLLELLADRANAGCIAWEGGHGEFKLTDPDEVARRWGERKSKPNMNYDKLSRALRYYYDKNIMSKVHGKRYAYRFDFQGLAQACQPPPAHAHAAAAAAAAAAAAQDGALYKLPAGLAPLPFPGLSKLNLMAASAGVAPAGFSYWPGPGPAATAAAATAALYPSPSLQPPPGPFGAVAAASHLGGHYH
The method in brief: as §1

The next test concerns the target ETV5 (Homo sapiens, UniProt P41161 1-510). The procedure, abridged:
as §1

In another test the target is T6, ELK4 (Homo sapiens, UniProt P28324-2 1-405).
T6 sequence: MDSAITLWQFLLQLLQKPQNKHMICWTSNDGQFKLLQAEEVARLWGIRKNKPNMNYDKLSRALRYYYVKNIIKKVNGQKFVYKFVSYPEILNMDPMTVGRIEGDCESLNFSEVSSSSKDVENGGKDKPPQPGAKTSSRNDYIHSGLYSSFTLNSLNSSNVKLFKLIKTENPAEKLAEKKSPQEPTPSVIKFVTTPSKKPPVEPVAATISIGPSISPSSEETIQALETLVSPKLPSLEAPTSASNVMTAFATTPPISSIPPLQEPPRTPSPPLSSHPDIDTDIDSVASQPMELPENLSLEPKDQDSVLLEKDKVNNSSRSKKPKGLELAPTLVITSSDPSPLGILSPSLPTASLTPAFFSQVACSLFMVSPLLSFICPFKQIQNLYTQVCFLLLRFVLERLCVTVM
The method in brief: as §1

For a further test, the target named is T7, ELF3 (Homo sapiens, UniProt P78545 1-371).
T7 sequence: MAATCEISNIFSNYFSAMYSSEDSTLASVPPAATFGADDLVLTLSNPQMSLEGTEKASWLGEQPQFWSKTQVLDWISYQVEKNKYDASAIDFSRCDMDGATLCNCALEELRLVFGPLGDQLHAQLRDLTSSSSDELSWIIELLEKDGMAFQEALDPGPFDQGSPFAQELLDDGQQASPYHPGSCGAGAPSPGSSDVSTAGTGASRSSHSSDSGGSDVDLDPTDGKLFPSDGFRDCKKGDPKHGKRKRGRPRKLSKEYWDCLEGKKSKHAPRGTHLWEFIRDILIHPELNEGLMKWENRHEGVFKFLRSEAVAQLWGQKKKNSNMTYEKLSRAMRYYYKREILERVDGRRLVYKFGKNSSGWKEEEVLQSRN
The method in brief:
as §1

The next test has as its target ETV1 (Homo sapiens, UniProt P50549 1-477). The method in brief: as §1
Another test concerns the target T8, ERF (Homo sapiens, UniProt P50548 1-548).
T8 sequence: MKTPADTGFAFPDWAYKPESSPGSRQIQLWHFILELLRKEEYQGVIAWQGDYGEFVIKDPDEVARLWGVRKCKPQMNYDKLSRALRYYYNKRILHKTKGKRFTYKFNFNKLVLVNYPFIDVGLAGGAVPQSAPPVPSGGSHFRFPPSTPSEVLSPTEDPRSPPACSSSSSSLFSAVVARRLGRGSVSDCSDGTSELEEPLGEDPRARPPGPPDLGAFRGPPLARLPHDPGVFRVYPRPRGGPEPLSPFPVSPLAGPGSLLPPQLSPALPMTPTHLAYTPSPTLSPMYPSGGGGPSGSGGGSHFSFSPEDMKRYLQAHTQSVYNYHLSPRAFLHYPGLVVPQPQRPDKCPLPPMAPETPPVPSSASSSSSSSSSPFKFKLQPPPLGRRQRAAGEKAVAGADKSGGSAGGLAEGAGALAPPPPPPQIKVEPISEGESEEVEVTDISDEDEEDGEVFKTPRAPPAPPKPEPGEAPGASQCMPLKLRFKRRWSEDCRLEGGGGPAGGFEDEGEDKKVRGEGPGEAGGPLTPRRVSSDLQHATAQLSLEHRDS
The method in brief: as §1

In a further test the target is T9, ETV3L (Homo sapiens, UniProt Q6ZN32 1-361).
T9 sequence: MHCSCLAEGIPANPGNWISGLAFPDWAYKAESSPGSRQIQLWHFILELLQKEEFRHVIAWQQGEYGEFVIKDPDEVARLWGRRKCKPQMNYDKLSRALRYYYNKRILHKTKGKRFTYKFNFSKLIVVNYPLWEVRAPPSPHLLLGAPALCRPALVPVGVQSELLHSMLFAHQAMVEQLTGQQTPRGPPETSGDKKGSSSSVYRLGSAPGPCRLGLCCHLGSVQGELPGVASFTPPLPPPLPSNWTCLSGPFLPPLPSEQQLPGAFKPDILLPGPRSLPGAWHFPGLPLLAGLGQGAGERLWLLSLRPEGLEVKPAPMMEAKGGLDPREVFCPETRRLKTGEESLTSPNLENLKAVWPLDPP
The method in brief:
as §1

The target of another test is T10, ETS2 (Homo sapiens, UniProt P15036 1-469).
T10 sequence: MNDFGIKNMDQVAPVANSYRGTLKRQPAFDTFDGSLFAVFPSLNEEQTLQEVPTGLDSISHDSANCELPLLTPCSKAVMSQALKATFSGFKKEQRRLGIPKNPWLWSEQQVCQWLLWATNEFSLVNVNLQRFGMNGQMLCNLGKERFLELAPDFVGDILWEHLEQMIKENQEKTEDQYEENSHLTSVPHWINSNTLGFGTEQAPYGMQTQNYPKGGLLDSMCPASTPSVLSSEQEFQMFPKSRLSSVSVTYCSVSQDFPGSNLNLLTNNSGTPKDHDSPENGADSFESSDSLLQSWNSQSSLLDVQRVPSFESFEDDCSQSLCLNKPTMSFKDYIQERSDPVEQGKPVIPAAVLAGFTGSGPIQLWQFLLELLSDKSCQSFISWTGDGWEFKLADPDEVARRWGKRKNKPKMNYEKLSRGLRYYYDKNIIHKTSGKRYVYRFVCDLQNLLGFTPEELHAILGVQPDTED
The procedure, abridged:
as §1

The target of another test is T11, ETV7 (Homo sapiens, UniProt Q9Y603 1-341).
T11 sequence: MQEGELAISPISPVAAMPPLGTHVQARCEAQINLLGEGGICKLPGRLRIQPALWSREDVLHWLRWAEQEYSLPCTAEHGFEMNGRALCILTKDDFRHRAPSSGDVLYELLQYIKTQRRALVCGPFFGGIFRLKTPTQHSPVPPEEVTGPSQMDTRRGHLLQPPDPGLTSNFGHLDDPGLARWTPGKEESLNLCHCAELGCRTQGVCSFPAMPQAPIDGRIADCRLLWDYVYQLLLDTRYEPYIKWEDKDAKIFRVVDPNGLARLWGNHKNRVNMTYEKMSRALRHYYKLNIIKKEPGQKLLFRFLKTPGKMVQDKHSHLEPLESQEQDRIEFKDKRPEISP
The procedure, abridged: as §1

For a further test, the target named is T12, ETV3 (Homo sapiens, UniProt P41162-2 1-143).
T12 sequence: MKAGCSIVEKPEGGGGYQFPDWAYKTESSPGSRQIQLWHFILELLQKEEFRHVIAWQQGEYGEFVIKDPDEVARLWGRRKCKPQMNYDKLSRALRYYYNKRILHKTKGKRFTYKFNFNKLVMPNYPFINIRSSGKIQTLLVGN
The procedure, abridged:
as §1

Sequence of SPIB (Q01892 whole entry): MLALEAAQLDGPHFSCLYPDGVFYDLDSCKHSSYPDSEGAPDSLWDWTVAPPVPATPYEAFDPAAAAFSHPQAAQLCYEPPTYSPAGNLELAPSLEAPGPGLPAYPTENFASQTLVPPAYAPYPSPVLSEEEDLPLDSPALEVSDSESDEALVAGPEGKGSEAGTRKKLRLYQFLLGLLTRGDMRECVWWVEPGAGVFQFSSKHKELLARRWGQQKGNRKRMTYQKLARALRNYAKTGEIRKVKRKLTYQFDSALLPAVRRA
Sequence of ETV5 (P41161 whole entry): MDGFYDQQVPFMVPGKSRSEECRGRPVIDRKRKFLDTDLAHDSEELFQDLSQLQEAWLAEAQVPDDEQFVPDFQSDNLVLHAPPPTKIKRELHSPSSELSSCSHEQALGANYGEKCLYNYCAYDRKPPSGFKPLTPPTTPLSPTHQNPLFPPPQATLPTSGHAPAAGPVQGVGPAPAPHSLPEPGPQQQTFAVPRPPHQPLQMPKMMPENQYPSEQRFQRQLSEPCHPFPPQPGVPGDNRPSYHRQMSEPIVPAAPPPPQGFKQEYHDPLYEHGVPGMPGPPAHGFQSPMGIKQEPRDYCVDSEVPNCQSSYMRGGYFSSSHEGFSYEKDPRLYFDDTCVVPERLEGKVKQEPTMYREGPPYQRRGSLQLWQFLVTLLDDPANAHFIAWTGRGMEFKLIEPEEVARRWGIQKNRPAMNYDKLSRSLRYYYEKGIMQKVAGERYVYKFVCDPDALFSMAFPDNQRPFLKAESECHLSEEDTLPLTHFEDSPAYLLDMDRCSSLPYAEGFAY
Sequence of ETV1 (P50549 whole entry): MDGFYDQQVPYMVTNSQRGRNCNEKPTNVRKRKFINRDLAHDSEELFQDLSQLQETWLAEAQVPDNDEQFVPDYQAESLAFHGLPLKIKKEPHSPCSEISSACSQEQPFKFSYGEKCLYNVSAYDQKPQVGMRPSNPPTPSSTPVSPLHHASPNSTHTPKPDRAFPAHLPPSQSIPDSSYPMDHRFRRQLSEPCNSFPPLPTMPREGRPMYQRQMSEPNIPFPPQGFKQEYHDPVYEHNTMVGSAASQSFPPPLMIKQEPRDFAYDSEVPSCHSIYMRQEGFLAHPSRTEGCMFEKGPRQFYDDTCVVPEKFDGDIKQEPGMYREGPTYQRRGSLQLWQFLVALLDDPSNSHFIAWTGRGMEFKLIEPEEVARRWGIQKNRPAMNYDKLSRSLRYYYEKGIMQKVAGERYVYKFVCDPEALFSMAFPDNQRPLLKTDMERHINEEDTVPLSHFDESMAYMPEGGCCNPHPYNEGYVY
Sequence of ELF1 (P32519 whole entry): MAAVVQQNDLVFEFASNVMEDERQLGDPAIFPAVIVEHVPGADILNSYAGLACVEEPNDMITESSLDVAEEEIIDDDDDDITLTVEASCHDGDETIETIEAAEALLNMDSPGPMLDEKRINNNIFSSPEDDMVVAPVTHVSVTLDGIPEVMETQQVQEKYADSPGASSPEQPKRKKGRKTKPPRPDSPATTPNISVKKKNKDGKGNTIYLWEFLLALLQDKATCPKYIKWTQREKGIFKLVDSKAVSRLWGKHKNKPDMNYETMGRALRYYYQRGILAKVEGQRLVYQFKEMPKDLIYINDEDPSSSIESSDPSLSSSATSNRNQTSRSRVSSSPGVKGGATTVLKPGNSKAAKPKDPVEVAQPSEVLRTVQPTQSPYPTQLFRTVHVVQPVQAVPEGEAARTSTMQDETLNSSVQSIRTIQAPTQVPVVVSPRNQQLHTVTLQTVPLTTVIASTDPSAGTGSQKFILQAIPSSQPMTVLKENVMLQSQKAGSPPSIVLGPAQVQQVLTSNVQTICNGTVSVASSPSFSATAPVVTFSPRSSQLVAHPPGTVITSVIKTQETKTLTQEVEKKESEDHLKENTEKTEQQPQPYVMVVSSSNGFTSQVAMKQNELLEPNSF

In the case of AGCGAT, the binding signal with ELK1 was 1.11 fold enrichment (6-mer frequency, TF over GST control); in the test with GABPA it was 1.07 fold enrichment (6-mer frequency, TF over GST control); with ERG it was 1.06 fold enrichment (6-mer frequency, TF over GST control); with ELF1 it was 1.09 fold enrichment (6-mer frequency, TF over GST control); with EHF, 1.07 fold enrichment (6-mer frequency, TF over GST control); with SPI1, 1.07 fold enrichment (6-mer frequency, TF over GST control). The binding signal was 1.02 fold enrichment (6-mer frequency, TF over GST control) in the test with SPIB; 1.05 fold enrichment (6-mer frequency, TF over GST control) with FEV; 1.14 fold enrichment (6-mer frequency, TF over GST control) in the test with ETV5; 1.07 fold enrichment (6-mer frequency, TF over GST control) with ELK4; 1.2 fold enrichment (6-mer frequency, TF over GST control) with ELF3; 1.02 fold enrichment (6-mer frequency, TF over GST control) with ETV1. The binding signal is 1.09 fold enrichment (6-mer frequency, TF over GST control) with ERF; 1.1 fold enrichment (6-mer frequency, TF over GST control) with ETV3L; 1.09 fold enrichment (6-mer frequency, TF over GST control) with ETS2; 1.09 fold enrichment (6-mer frequency, TF over GST control) in the test with ETV7; 1.02 fold enrichment (6-mer frequency, TF over GST control) with ETV3.

The values are drawn from publication PMC7862700, “An all-to-all approach to the identification of sequence-specific readers for epigenetic DNA modifications on cytosine”.
